Shown are actives, neighbours in structure and some others; about 2.6% of the full set was active somewhere.
Giardia kill: Small Molecules that selectively kill Giardia lamblia: qHTS; 340,000 compounds, 0.15% hits; activity change, % at 7.66 µM, hits read low; Giardia lamblia trophozoite viability; in the data active means activity change below about -80%; inconclusive means between about -30% and that limit;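 further: parasites exposed to compound for two days anaerobically before the ATP read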
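Luminescent ATP signal served as the viability read-out, measured 15-30 min after adding ATP detection reagent to trophozoites that had been incubated with compounds for 48 hrs at 37 deg C anaerobically at 100 cells/well.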
HepG2 tox: qHTS for Inhibitors of TGF-b: Cytotox Counterscreen. 410,000 compounds, 0.76% hits. Potency, µM (titrated, usually from 46.1 µM), actives largely listed as cytotoxic. HepG2 CAGA-GFP viability, ATP luminescence, 18 h
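HepG2 CAGA-GFP cells (1000/well, DMEM with 1% FBS) received compound, then TGF-beta at 500 pg/mL final, and were incubated 18 hours at 37 degrees C. Viability was read by CellTiter-Glo luminescence. Media-only wells were set as complete cell-killing and DMSO as no toxicity.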
ATXN2 expr inh: Primary qHTS for Inhibitors of ATXN expression; HEK-293 ATXN2-luciferase reporter, luminescence, 24 h; Potency, µM (highest dose often 57 µM), actives largely listed as inhibitors; 360,000 compounds, 0.72% hits; AID 1745845, 2022; further: nearly all actives have a fitted effect of over 55% in size
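qHTS (up to 57 uM final) was run with 24 h compound exposure of reporter cells at 37 °C. Each well was multiplexed: SteadyGlo luminescence measured ATXN2-luciferase expression after a fluorogenic Gly-Phe-AFC viability readout (25 uM final).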
uPA surface inh: qHTS for Inhibitors of Cell Surface uPA Generation | cell surface uPA generation assay, qHTS | Potency, µM (series often up to 38.3 µM), usual class: inhibitors | 330,000 compounds, 0.31% hits; active means well fitted inhibition curve with a large enough effect; inconclusive means small, poorly fitted or top-dose-only effect; inactive means no such curve, though single readings can be large or run the other way; tested in mouse RAW 264.7 cells; further: nearly all actives have a fitted effect of over 55% in size
TGFb inhibitor: qHTS for Inhibitors of TGF-b; HepG2 CAGA-GFP TGF-b/SMAD3 reporter, GFP fluorescence, 18 h; TGF-beta stimulated, 500 pg/mL final; Potency, µM (titrated, usually from 46.1 µM), most hits filed as inhibitors; AID 588855, 2011; 410,000 compounds, 1.2% hits; further: nearly all actives have a fitted effect of over 65% in size
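TGF-beta reporter screen: HEPG2 CAGA-GFP, 1% FBS, 500 pg/mL TGF-beta final, 18 h; per-cell GFP summed per well; curves fitted and categorized by class.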
ATXN viability: Viability Counterscreen for Primary qHTS for Inhibitors of ATXN expression | Potency, µM (top dose mostly 56.7 µM), most hits filed as cytotoxic | S2 cells (HEK-293 line with an ATXN2-luciferase reporter) viability, CellTiter-Fluor protease fluorescence, 24 h | 400,000 compounds, 0.49% hits; further: nearly all actives have a fitted effect of over 40% in size
Hits are given with their value; . = inactive; ? = inconclusive; / = not tested or not shown. Unless noted, the call rests on the fitted dose curve; in most records, active means well fitted curve in the direction sought with a large enough effect; inconclusive means small, poorly fitted or top-dose-only effect, or another doubt; inactive means no such curve, though single readings can be large; an effect the other way counts as inactive or inconclusive.

SMILES	Giardia kill	HepG2 tox	ATXN2 expr inh	uPA surface inh	TGFb inhibitor	ATXN viability
CCCC1=NN2C(=N)/C(=C\c3cc(C)n(-c4cccc(C)c4)c3C)C(=O)N=C2S1	.	3.55µM	.	.	.	.
O=C(N/N=C/c1ccccn1)c1cc(C2CC2)nc2ccccc12	.	.	.	.	.	.
CC(C)(C)C1CCc2oc3ccc(NS(=O)(=O)c4ccc(C(=O)O)cc4)cc3c2C1 (stereo not drawn)	/	.	/	/	22µM	/
COc1cc(OC)c(/C=C/c2cc[n+](C)c3ccccc23)c(OC)c1	/	.	/	/	?	/
CNc1c(Br)cc(C=O)cc1Br	/	.	/	/	.	/
CCOc1ccc(-c2ccc(SC)nn2)cc1	-87	13µM	?	.	.	.
COc1ccc(CNC(=O)C[C@H]2C(=O)N(Cc3ccc(OC)cc3)C[C@@H]2Cc2ccccc2)cc1	.	.	?	.	?	?
CC(=O)OCC(NC(=O)C(Cc1ccccc1)NC(=O)OC(C)(C)C)C1OC(n2cc(F)c(=O)[nH]c2=O)C(OC(C)=O)C1OC(C)=O (stereo not drawn)	.	.	/	/	.	/
c1csc(-c2nc(N3CCN(Cc4ccc5c(c4)OCCO5)CC3)c3ccccc3n2)c1	.	/	/	/	/	/
CN(C)c1ccc(/C=C/c2ccnc3ccccc23)cc1Cl	/	.	/	/	.	/
COc1ccc(N2C(=O)c3ccccc3NC2c2ccc(OC)c(COc3ccccc3F)c2)cc1 (stereo not drawn)	.	.	/	/	.	/
C=C1C=C(C)n2ncc(C(=O)Nc3ccc(NC(C)=O)c(Cl)c3)c2N1	/	.	/	/	.	/
CCOC(=O)/C(=C\c1cccc(O)c1)c1nc2sc(C)c(C)c2c(=O)[nH]1	.	.	15.8µM	.	?	?
COc1cc(C=C2CCC/C(=C\c3ccc(O)c(OC)c3)C2=O)ccc1O	/	/	15.8µM	/	/	28.2µM
CN(C)c1ccc2ccc3cccc4ccc1c2c34	/	.	/	/	.	/
Cc1ccc(Nc2c(-c3ccccn3)nc3cccc(C)n23)cc1	.	.	6.31µM	.	?	?
COc1cc(NC(=O)CN2C(=O)CCc3cc(Br)ccc32)cc(OC)c1OC	/	.	.	/	.	.
COc1ccccc1CN1CCC2(CCC(CNC(=O)c3ccccc3N(C)C)O2)CC1 (stereo not drawn)	/	/	/	/	/	.
O=C(O)CCCCCCCCc1cn(Cc2ccc(C(=O)c3ccccc3)cc2)nn1	.	.	.	?	7.94µM	.
CN[C@H]1CCc2cc(OC)c(OC)c(OC)c2-c2ccc(N(C)CC(OC)OC)c(=O)cc21	.	.	/	3.55µM	?	14.1µM
O=C(c1cncc(Br)c1)N1CCC(N2CCCC2)CC1	/	/	.	/	/	/
COc1ccc(CNC(=O)c2cnn(-c3nccc(-c4ccco4)n3)c2C)cc1OC	/	/	/	/	/	.
O=C(Nc1cc(Br)ccc1O)C1CC(c2c(F)cccc2Cl)=NO1 (stereo not drawn)	.	.	.	8.91µM	?	?
C=CCn1cc(CN2CCC(C(=O)Nc3cccc(-c4cccc(F)c4)c3)CC2)c(C)n1	.	8.91µM	?	.	?	.
CCOc1ccc(N(CC(=O)Nc2ccc(C)c(C)c2)S(=O)(=O)c2c(C)noc2C)cc1	.	.	.	13µM	?	.
SMILES	Giardia kill	HepG2 tox	ATXN2 expr inh	uPA surface inh	TGFb inhibitor	ATXN viability
Cc1[nH]c2ccccc2c1C1(O)C(=O)N(Cc2ccccc2)c2ccc(Cl)cc21 (stereo not drawn)	/	15.8µM	?	/	?	?
COc1ccc(-c2csc(NC(=O)C3CCN(c4ncnc5sc(C)c(C)c45)CC3)n2)cc1OC	.	.	7.94µM	.	.	.
CCOC(=O)C1CCCN(C(=O)c2ccc3c(c2)N(Cc2ccccc2)C(=O)c2ccccc2S3=O)C1 (stereo not drawn)	.	.	.	.	10µM	.
Fc1ccc(Nc2nc(-c3ccncc3)nc3ccccc23)cc1	.	.	.	.	.	.
O=C(c1ccc([N+](=O)[O-])cc1)N1CCc2ccccc2C1	.	.	.	.	.	.
Cn1nc(-c2ccc(Cl)cc2)nc2c(=O)n(C)c(=O)nc1-2	-102.7	1.26µM	/	/	1µM	/
CCOc1ccccc1CNCc1cccn1-c1nnc(N2CCN(c3ccccc3)CC2)s1	/	.	17.8µM	/	?	?
CC(=O)Nc1ccc(NC(=O)C2Cc3c(-c4ccc(Cl)cc4)ccnc3O2)cc1 (stereo not drawn)	/	.	.	/	.	.
COc1cccc(/C=N/NC(=O)c2cnccn2)c1OC	.	13µM	.	.	.	.
Cc1cccc(C)c1Nc1c(-c2ccccn2)nc2ccccn12	.	.	/	4.47µM	?	10µM
Clc1cccc(-c2nc3ccc(Br)cn3c2Cc2ccsc2)c1	/	.	.	/	?	?
COc1ccc(-c2csc(NC(=O)Cc3ccccc3F)n2)cc1OC	.	.	.	.	?	.
CCC(C)N(CC(=O)Nc1cccc(C)c1C)C(=O)CCl (stereo not drawn)	.	.	2.99µM	.	22.4µM	/
Cc1ccc(-c2onc(C)c2C)cc1S(=O)(=O)NC1CCC(C)CC1 (stereo not drawn)	/	.	/	/	10µM	/
COc1ccc(OC(F)(F)F)cc1CC1(C)C(=O)Nc2ccc(-c3ccsc3)cc21 (stereo not drawn)	/	.	.	/	13µM	/
CC(=O)c1ccccc1-c1ccc2c(c1)CC(CNC(=O)Cc1c[nH]c3ccccc13)O2 (stereo not drawn)	/	/	/	/	/	.
COc1ccccc1-c1ncn(Cc2cccc(-c3ccccc3)c2)c1CC(C)C	/	/	11µM	/	/	11µM
Cc1cc(Oc2ccc(C#N)cc2)nc(NCc2ccccc2)n1	.	8.9µM	.	.	.	.
Cc1cc2nccc(/C=C/c3ccc(N(C)C)cc3)c2cc1C	/	.	/	/	.	/
CCN(CC)CCNC(C(=O)Nc1cccc(C(C)=O)c1)c1ccccc1 (stereo not drawn)	.	12.6µM	.	.	.	.
C=C(C)COc1ccc(-c2n[nH]c(C)c2-c2ccc(Br)cc2)c(O)c1	.	14µM	.	?	13µM	/
COc1cccc(CNc2ncc(C(=O)Nc3cc(OC)c(OC)c(OC)c3)c(C)n2)c1	.	.	.	5.6µM	.	.
COc1ccc(CC2(CO)CCN(Cc3ccc(NC(C)=O)cc3)CC2)cc1	.	.	.	.	.	.
CCN(CCc1ccccc1)c1ccc2c(c1)C1CC2CCN1C(=O)OCc1ccccc1 (stereo not drawn)	.	.	.	.	.	.
CC(CC(=O)c1cccs1)CC(=O)c1cccs1	.	.	.	.	.	.
Cc1cc(NC2CCCCC2)nc(NCc2ccccc2)n1	.	.	?	?	14µM	?
